Measurements taken from ChEMBL document CHEMBL3433997, “St. Jude Leishmania screening dataset” (2016).

biological target: Glucose transporter (Leishmania mexicana) (UniProt O61059); assay: ST_JUDE_LEISH: Cytotoxicity at 2uM final concentration against transgenic Leishmania Mexicana promastigotes LmGT2 that are glucose transport deficient and complemented with the L. Mexicana glucose transporter 2. Activity is measured by DNA content using SYBR green in vitro; format: functional

| SMILES | inhibition |
| --- | --- |
| Cc1ccc(Nc2nccc(NCC(O)c3ccc(C(F)(F)F)cc3)n2)cc1 (stereo not given) | 3.67% |
| Nc1ccc(-c2cc(Cl)cc(Cl)c2)cc1-c1cc2ccccc2[nH]1 | -0.38% |
| Cc1ccc(S(=O)(=O)n2nccc2-c2c(-c3ccc(Cl)cc3)noc2C)cc1 | 2.23% |
| Cc1cc2[nH]c(-c3ccc(C(=O)NCCCN4CCN(c5cccc(Cl)c5)CC4)cc3F)nc2cc1Cl | -0.02% |
| Nc1cc(C(F)(F)F)ccc1Cl | -2.26% |
| CCN(CC)CCCC(C)N=c1cc(C=Cc2ccc([N+](=O)[O-])cc2)[nH]c2ccc(OC)cc12 (stereo not given) | 2.98% |
| COc1cc2nc(N3CCC(CNC(=O)c4ccc(-c5ccc(C(=O)N(C)C)cc5OCCN(C)C)cc4)CC3)nc(N)c2cc1OC | 0.37% |
| Cc1n[nH]c2cc(Nc3ccnc(Nc4cccc(CN5CCOCC5)c4)n3)ccc12 | 3.19% |
| COc1ccc(-c2nc3cccnc3n2CC(=O)Nc2c(C)cc(C)cc2C)c(OC)c1 | 1.82% |
| COc1ccc(C(=O)Nc2ccc3nc(N4CCCCC4)cc(C)c3c2)cc1OC | 0.56% |
| Cc1cc2ncn(-c3nccc(NCc4ccc(F)c(C)c4)n3)c2cc1C | 2.52% |
| Fc1ccc(-c2csc3ncnc(Cl)c23)cc1 | -2.14% |
| NCc1cccc(-c2cccc(CNC3CCN(Cc4ccccc4)CC3)c2)c1 | -0.37% |
| O=C(Nc1cc(C(F)(F)F)ccc1N1CCOCC1)C(Cl)(Cl)Cl | 9.48% |
| CN1CCN(c2ccc(-c3nc4ccc(OCc5cc(Cl)cc(Cl)c5)c(C(N)=O)c4[nH]3)cc2)CC1 | 0.86% |
| Cn1cncc1C(=O)Nc1cccc(-c2ccc(-c3nc4cc(F)ccc4[nH]3)cc2)c1 | 3.3% |
| Cc1ccccc1C1CCN(C2CCC(NC(=O)/C=C/c3ccc(Cl)cc3)CC2)CC1 (stereo not given) | 2.42% |
| CN1CCOc2ccc(Nc3nnc(-c4cccc(-c5cccnc5)c4)o3)cc2C1 | 1.35% |
| O=C(c1cc(-c2ccccc2)n[nH]1)N1CCN(S(=O)(=O)c2ccc(Cl)s2)CC1 | 2.66% |
| CCc1sc(N2CCN(C)CC2)nc1C(=O)NCCc1ccc(Cl)c(Cl)c1 | 3.6% |

| SMILES | inhibition |
| --- | --- |
| CC(C)(C)NCCN(Cc1ccc(-c2ccc(C(F)(F)F)cc2)cc1)C(=O)Cn1c(SCc2ccc(F)cc2)nc(=O)c2c1CCC2 | 1.74% |
| O=C(c1ccccc1[N+](=O)[O-])N(Cc1ccccc1)c1ccccn1 | 6.57% |
| CCC(C)c1ccc(-n2c(Nc3ccccc3)nc3cc(S(N)(=O)=O)ccc32)cc1 (stereo not given) | 5.77% |
| CCCN(CCC)S(=O)(=O)c1ccc(C(=O)N2CCC(C(=O)OCC)CC2)cc1 | 5.48% |
| COc1ccc2nc(SC(C)C(=O)c3c[nH]c4ccccc34)[nH]c2c1 (stereo not given) | 2.35% |
| O=C(Nc1ccc2[nH]c(-c3ccccc3)nc2c1)c1cc(-c2ccc3c(c2)OCCO3)n[nH]1 | 11.4% |
| CCC(CC)N1CCN(CC(=O)Nc2ccc([N+](=O)[O-])cc2C(=O)Nc2cccc(OC)c2)CC1 | 1.35% |
| C#CCCC(=O)Nc1cccc(-c2cccc(-c3nc4cc(C(F)(F)F)ccc4[nH]3)c2)c1 | 1.42% |
| COc1ccc(-c2ccc(NC(=O)c3cccc(C#N)c3)cc2)cc1CN1CCCC(C(N)=O)C1 (stereo not given) | 5.2% |
| Cc1cc(N(C)C)nc(Nc2ccc(NC(=O)c3c(F)cccc3Cl)cc2)n1 | -0.01% |
| Cc1cc(=NN=Cc2ccc(F)cc2)c2ccc(C(F)(F)F)cc2[nH]1 | 1.74% |
| COc1ccc2c(Nc3ccc(N4CCN(C)CC4)cc3)cc(C)nc2c1 | 4.55% |
| CN(C)CCN(C)C(=O)c1cc(-c2ccncc2)c(-c2ccc(Cl)c(O)c2)o1 | 6.77% |
| CCn1ccc2c(N3CCCCS3(=O)=O)cc(C(=O)N[C@@H](Cc3ccccc3)[C@H](O)CNC(C)(C)c3cccc(C(F)(F)F)c3)cc21 | -1.56% |
| COc1cccc(CN2CCCC(COC(c3ccc(F)cc3)c3ccc(F)cc3)C2)c1O (stereo not given) | -0.91% |
| CCc1ccc(C2CCN(CCCCNC(=O)c3ccc(-c4ccc(C#N)cc4)cc3)CC2)c(OCCO)c1 | 1.5% |
| Nc1nc(N)c2c(Oc3cccnc3)cccc2n1 | -0.57% |
| CN1CCC(C(=O)Nc2cccc(-c3ccc(-c4nc5cc(F)ccc5[nH]4)cc3)c2)CC1 | 9.64% |
| Oc1ccc(Nc2nc(NCc3ccco3)c3ccccc3n2)cc1 | 10.9% |
| COc1cc(NC(=O)c2nn(CCCN3CCC(N4CCCC4)CC3)cc2-c2ccc(Cl)c(Cl)c2)cc(OC)c1OC | 1.96% |
